PubChem BioAssay (NCI)
Compounds without any hit were thinned out: in the full panel of roughly 83,000, 20% have a hit.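 Method: cells in 96-well plates; compound added at one concentration; 48 h incubation; percent growth measured; values under 10 scored active.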 Active and inactive are the calls of the source.

Legend:
Experiment in all cases: NCI-60 one-dose screen, 48 h (100 = growth as untreated, 0 = no growth, -100 = all killed)
Conditions in all cases: 10 µM unless noted
[1] = test system: HCT-15 colon
[2] = test system: HT29 colon
[3] = test system: SNB-75 CNS
[4] = test system: SNB-19 CNS
[5] = test system: U251 CNS
[6] = test system: PC-3 prostate
[7] = test system: SK-MEL-5 melanoma
[8] = test system: UACC-62 melanoma
[9] = test system: LOX IMVI melanoma
[10] = test system: SK-MEL-28 melanoma
[11] = test system: SK-MEL-2 melanoma
[12] = test system: EKVX NSCLC
[13] = test system: SN12C renal
[14] = test system: UO-31 renal
[15] = test system: TK-10 renal
[16] = test system: ACHN renal
[17] = test system: CAKI-1 renal
[18] = test system: A498 renal
[19] = test system: CCRF-CEM leukemia
[20] = test system: MOLT-4 leukemia

Measured: growth

CNc1ncc2cc(-c3ccc(-c4ncccc4F)cc3Cl)c(=O)n(CC3OCC(N)CO3)c2n1 (stereo not given)
inactive: [1] 87.5% | [2] 48.1% | [3] 24% | [4] 69% | [5] 51.8% | [6] 81.9% | [7] 82.6% | [8] 78.6% | [9] 32.3% | [10] 92.9% | [11] 93.5% | [12] 57.6% | [13] 59.8% | [15] 13.1% | [16] 40.9% | [19] 78.1% | [20] 57.8%
active: [14] -12.3% | [17] 0.298% | [18] 6.43%

CC(=O)C1=C(C)NC(NNC(N)=S)=NC1c1ccccc1 (stereo not given)
inactive: [1] 105% | [2] 109% | [3] 41.1% | [4] 98.8% | [5] 106% | [6] 99.9% | [7] 96.7% | [8] 93.3% | [9] 88.2% | [10] 98.1% | [11] 96.9% | [12] 70.9% | [13] 83.8% | [14] 59.5% | [15] 56.8% | [16] 101% | [17] 64.7% | [19] 95.5% | [20] 114%
active: [18] 2.72%

Cc1ccc(-c2nnc(SCc3ccc(O)c4ncccc34)o2)cc1
active: [3] 0.0889% | [5] 7.11% | [7] 2.42% | [8] 2.61% | [9] 4.71% | [14] -12.8%
inactive: [1] 10.8% | [2] 79% | [4] 11.1% | [6] 12.2% | [10] 22.8% | [11] 34.8% | [12] 22.1% | [13] 34.5% | [15] 24.3% | [16] 10.3% | [17] 24.8% | [18] 36.5% | [19] 12.3% | [20] 10.8%

CC1(C)CC[C@]23CC[C@]4(C)[C@H](CC[C@@H]5[C@@]6(C)CCCN(CO)C(C)(C)[C@@H]6CC[C@]54C)[C@H]2[C@H]1OC3
inactive: [2] 21% | [3] 112% | [4] 56.6% | [5] 32.5% | [6] 73.6% | [7] 100% | [8] 101% | [10] 103% | [11] 98.4% | [12] 90.9% | [13] 89.6% | [14] 76.7% | [15] 129% | [16] 96.7% | [17] 62.1% | [18] 107% | [19] 58.5% | [20] 35.4%
active: [1] 7.34% | [9] -80.9%

COc1c(N2CC3CCCNC3C2)c(F)cc2c(=O)c(C(=O)N/N=C/c3ccc(N(C)C)cc3)cn(C3CC3)c12 (stereo not given)
inactive: [1] 16.4% | [3] 100% | [4] 78.3% | [5] 49% | [6] 60.4% | [7] 83.9% | [8] 100% | [10] 97.8% | [11] 114% | [12] 86.2% | [13] 65.5% | [14] 59.1% | [15] 122% | [16] 46.8% | [17] 90.3% | [18] 113% | [19] 29.6% | [20] 29.5%
active: [2] -12% | [9] -22.6%

N#Cc1c(-c2cccs2)cc(-c2cnccn2)nc1SCC(=O)c1ccc(F)cc1
active: [18] 8.83%
inactive: [1] 100% | [2] 105% | [3] 58.5% | [4] 97.7% | [5] 104% | [6] 87.2% | [7] 96.4% | [8] 81.1% | [9] 85.4% | [10] 100% | [11] 102% | [12] 58.9% | [13] 80.3% | [14] 54.7% | [15] 89.3% | [16] 92.2% | [17] 59.7% | [19] 94.5% | [20] 92.7%

Nc1ncc(-c2ccc3ncnc(N4CCc5cc(F)c(F)cc54)c3c2)cn1
inactive: [1] 23.1% | [2] 33.1% | [3] 27.3% | [4] 43.1% | [5] 41.2% | [6] 17.7% | [7] 16.2% | [9] 11.1% | [10] 33.2% | [11] 33.2% | [12] 18.7% | [13] 25.1% | [16] 19.5% | [17] 15.3% | [19] 24.2%
active: [8] 9.67% | [14] 8.51% | [15] -2.82% | [18] -42.9% | [20] 8.56%

C=C=COc1cccc(/C(N)=N/C(N)=N/c2nc3ccccc3s2)c1
inactive: [1] 83.6% | [2] 107% | [3] 85.6% | [4] 97.5% | [5] 80.5% | [6] 30.3% | [7] 98.5% | [8] 94.2% | [9] 37.7% | [10] 64% | [11] 104% | [12] 55.8% | [13] 66.7% | [14] 31.2% | [15] 133% | [16] 79.7% | [17] 36.9% | [18] 79.7% | [19] 32% | [20] 47.4%

COc1ccc(-c2nc3cccc(O)c3c(=O)n2Cc2ccccc2)cc1COc1ccc(NC(C)=O)cc1
active: [9] 2.67% [3 µM]
inactive: [1] 12.5% [3 µM] | [2] 55.9% [3 µM] | [3] 44.8% [3 µM] | [4] 42% [3 µM] | [5] 30% [3 µM] | [6] 36.5% [3 µM] | [7] 29.4% [3 µM] | [8] 37.3% [3 µM] | [10] 55.4% [3 µM] | [11] 86.8% [3 µM] | [12] 79.5% [3 µM] | [13] 62.3% [3 µM] | [14] 74.2% [3 µM] | [15] 69.4% [3 µM] | [16] 36.2% [3 µM] | [17] 57% [3 µM] | [18] 70.5% [3 µM] | [19] 41.6% [3 µM] | [20] 15.4% [3 µM]

Cc1cccc2c3c(sc12)C(c1ccc(Cl)cc1)c1c(nc(CC(=O)Nc2ccccc2)[nH]c1=O)O3 (stereo not given)
inactive: [1] 47.5% | [2] 73.6% | [3] 30.8% | [4] 64.5% | [5] 54.2% | [6] 43.3% | [7] 91.7% | [8] 27% | [9] 56.1% | [10] 56.5% | [11] 68.4% | [12] 63.7% | [13] 71.9% | [14] 50.9% | [15] 132% | [16] 47.3% | [17] 41.1% | [18] 41.5% | [19] 59% | [20] 83.4%

O=C1[C@H]2Cc3c([nH]c4ccccc34)[C@@H](c3c(Cl)cccc3Cl)N2C(=O)CN1C1CCN(CC2CCCCC2)CC1
inactive: [1] 29.5% | [2] 20.5% | [3] 100% | [4] 94.6% | [5] 89.1% | [6] 63.5% | [7] 83.7% | [8] 94.3% | [10] 99.3% | [11] 111% | [12] 88.2% | [13] 87.8% | [14] 62.6% | [15] 142% | [16] 84.1% | [17] 81.9% | [18] 87.2% | [19] 47.2% | [20] 54.6%
active: [9] -59.9%

CNC(=O)c1c(NC(=O)c2ccccc2C(F)(F)F)sc2c1CCC(=O)C2
inactive: [2] 26.5% | [3] 93.1% | [4] 41.1% | [5] 24.8% | [6] 14.8% | [8] 16.6% | [9] 22% | [10] 45.4% | [11] 88.1% | [12] 23.9% | [13] 62.1% | [15] 26.2% | [18] 80.4% | [19] 11.9% | [20] 18.3%
active: [1] 9.11% | [7] -17.1% | [14] 3.82% | [16] 9.31% | [17] 0.09%

Cc1ccc(-c2cc3nc(C(Cl)Cl)nc(-c4cccs4)n3n2)cc1
inactive: [1] 61.7% | [2] 39.2% | [3] 110% | [4] 63.8% | [5] 39.4% | [6] 66.5% | [7] 96.8% | [8] 78.9% | [9] 96.2% | [10] 87.4% | [11] 105% | [12] 66.3% | [13] 85.9% | [14] 70.7% | [15] 141% | [16] 21% | [17] 55.6% | [18] 84.3% | [19] 104% | [20] 98.6%

CNC1CCc2c(sc(NC(=O)c3ccc(C(C)(C)C)cc3)c2C(N)=O)C1 (stereo not given)
inactive: [3] 78.8% | [4] 55.6% | [6] 40% | [7] 83.6% | [8] 60.5% | [10] 63.2% | [11] 72.8% | [12] 54.6% | [13] 69.2% | [14] 79.5% | [15] 101% | [16] 37% | [17] 42.4% | [18] 73.9% | [19] 11.5%
active: [1] 4.54% | [2] -0.193% | [5] 3.54% | [9] -88.1% | [20] 0.786%

COc1ccc(C2CC(c3cccc(Nc4nc(Cl)nc5cc(OC)c(OC)cc45)c3)=Nc3c(N)nc(N)nc3N2)cc1 (stereo not given)
inactive: [1] 34.5% | [2] 57.8% | [3] 94.5% | [4] 70.1% | [5] 16.9% | [6] 62.7% | [7] 72.1% | [8] 95.6% | [9] 54.2% | [10] 101% | [11] 100% | [12] 92.1% | [13] 81.8% | [14] 90.7% | [15] 117% | [16] 100% | [17] 94% | [18] 94.7% | [19] 36% | [20] 43.6%
